From PubChem BioAssay (Tox21) come the findings set out here.

“And” between values parts separate entries of the source, which are not always exact repeats. Identical values can stand only once. Inconclusive results are not listed. The source made the active and inactive calls. Unless noted, the call rests on the fitted dose curve; in most records, active means well fitted curve in the direction sought with a large enough effect in the repeat runs; inconclusive means weak or mixed curves; inactive means flat fitted curve, though single readings scatter.

The nature of experiment [1]: qHTS assay to test for compound auto fluorescence at 535 nm (green) in HEK293 cells (AID 720680).
Experiment [2] in a line: qHTS assay to test for compound auto fluorescence at 460 nm (blue) in HEK293 cell free culture (AID 720681). In outline:
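Blue fluorescence (Ex 405/Em 460 nm, triamterene-equivalent) was read immediately after pin transfer of compound or DMSO into medium (DMEM, 10% FBS) without cells.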
(In general: Quantitative high-throughput screening tests each substance at several concentrations.)

Experiment [3] can be described thus: qHTS assay to test for compound auto fluorescence at 535 nm (green) in HEK293 cell free culture (AID 720682). In outline:
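Using fluorescein as calibrant, autofluorescence was quantified at 485/535 nm in cell-free DMEM containing 10% FBS after pintool addition of compound or vehicle.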

Experiment [4] in a line: qHTS assay to test for compound auto fluorescence at 590 nm (red) in HEK293 cell free culture (AID 720683). In outline:
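Red-channel autofluorescence of compounds in culture medium (DMEM, 10% FBS), no cells, measured at 540/590 nm. Rose Bengal sodium is the reference fluorophore for equivalence.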

Experiment [5] in a line: qHTS assay to test for compound auto fluorescence at 590 nm (red) in HepG2 cell free culture (AID 720684). In a few lines: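 Plate contents were MEM with 10% FBS plus test compound or DMSO, no cells. Fluorescence was recorded with 540 nm excitation and 590 nm emission.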
A short description of experiment [6]: qHTS assay to test for compound auto fluorescence at 460 nm (blue) in HepG2 cell free culture (AID 720685). In outline: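 Compound (23 nL) or DMSO pinned into cell-free MEM with 10% FBS; blue fluorescence read at 405/460 nm excitation/emission, expressed as auto-fluorescence equivalency to triamterene.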
The nature of experiment [7]: qHTS assay to test for compound auto fluorescence at 460 nm (blue) in HepG2 cells (AID 720687). In a few lines: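 Blue-channel autofluorescence (Ex/Em 405/460 nm, triamterene-equivalent) was measured after 1 hr compound exposure at 37 C, 5% CO2. Cells were HepG2, plated overnight at 37 C in MEM plus 10% FBS.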
A short description of experiment [8]: qHTS assay to test for compound auto fluorescence at 535 nm (green) in HepG2 cell free culture (AID 720686).
Experiment [9] deals with Glucocorticoid receptor (Homo sapiens) (UniProt P04150). Description: qHTS assay to identify small molecule agonists of the glucocorticoid receptor (GR) signaling pathway (AID 720691; active means well fitted activation curve with a large enough effect in the signal ratio in the repeat runs, not every such curve was filed as active; the % refers to the signal ratio). In a few lines: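 GR-bla HeLa cells carrying a GRE-driven beta-lactamase reporter, exposed to compounds for 18 h at 37 C. Reporter activation read as fluorescence after 2 h with LiveBLAzer B/G FRET substrate at room temperature.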
Sequence of Glucocorticoid receptor (Homo sapiens) (P04150 whole entry, looked up): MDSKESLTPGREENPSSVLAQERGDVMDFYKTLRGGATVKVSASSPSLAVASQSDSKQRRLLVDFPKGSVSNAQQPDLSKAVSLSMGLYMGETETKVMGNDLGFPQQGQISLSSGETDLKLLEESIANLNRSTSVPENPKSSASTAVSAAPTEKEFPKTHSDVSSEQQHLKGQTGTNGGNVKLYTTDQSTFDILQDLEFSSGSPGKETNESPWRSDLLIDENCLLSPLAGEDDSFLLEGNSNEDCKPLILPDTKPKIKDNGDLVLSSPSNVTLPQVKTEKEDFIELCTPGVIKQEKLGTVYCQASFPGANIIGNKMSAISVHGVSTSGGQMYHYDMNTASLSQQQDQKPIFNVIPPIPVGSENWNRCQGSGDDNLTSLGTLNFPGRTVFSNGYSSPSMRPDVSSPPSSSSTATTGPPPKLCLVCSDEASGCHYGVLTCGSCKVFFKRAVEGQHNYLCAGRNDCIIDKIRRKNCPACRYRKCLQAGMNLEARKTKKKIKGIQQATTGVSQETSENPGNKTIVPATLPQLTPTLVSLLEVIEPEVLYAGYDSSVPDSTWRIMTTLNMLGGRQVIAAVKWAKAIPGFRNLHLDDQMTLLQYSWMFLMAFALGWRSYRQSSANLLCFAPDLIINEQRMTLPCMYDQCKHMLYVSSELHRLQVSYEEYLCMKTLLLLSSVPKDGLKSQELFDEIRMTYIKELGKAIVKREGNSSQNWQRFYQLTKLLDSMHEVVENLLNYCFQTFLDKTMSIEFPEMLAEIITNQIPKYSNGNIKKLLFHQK

The target is the same in experiment [10]. Description: qHTS assay to identify small molecule antagonists of the glucocorticoid receptor (GR) signaling pathway (AID 720692; active means well fitted inhibition curve with a large enough effect in the signal ratio in the repeat runs, not every such curve was filed as active; the % refers to the signal ratio; further: potency means the concentration at half of the fitted maximal effect). In outline: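 GR-bla HeLa cells carrying a GRE-driven beta-lactamase reporter received compound after 4 h plating, then dexamethasone (5 nM final). After 18 h at 37C, the FRET substrate was loaded for 2 h at room temperature and fluorescence read.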

Take `Nc1ccc(-c2ccc(N)c(N)c2)cc1N`: the outcome in experiment [1], in experiment [2], in [3], in experiment [4], in [5] and in experiment [6] was inactive. Besides, the compound was called inactive in [7].
With `Nc1c(Cl)cc([N+](=O)[O-])cc1Cl`, the call in [1], in experiment [2], in [3], in experiment [4], in [5] and in experiment [6] was inactive. The compound was called inactive in experiment [8] and in experiment [7]. For the same compound, the Potency result in experiment [9] and in [10] was “inactive” each time.
Consider `CCCCN(CCCC)N=O`, for which the call in experiment [1], in experiment [2], in [3], in experiment [4], in experiment [5] and in experiment [6] was inactive. Besides, the compound was classed as inactive in experiment [8] and in experiment [7]. Besides, the Potency result in experiment [9] and in experiment [10] was “inactive” each time.
As for `COP(=O)(OC)OC`, the call in experiment [1], in experiment [2], in [3], in experiment [4], in experiment [5] and in experiment [6] was inactive. Moreover, the compound was called inactive in experiment [8] and in [7]. Also, the Potency result in experiment [9] and in [10] was “inactive” in each case.
For the compound `C#C[C@]1(O)CC[C@H]2[C@@H]3CCC4=CC(=O)CC[C@]4(C)[C@H]3CC[C@@]21C`, the outcome in experiment [1], in experiment [2], in experiment [3], in experiment [4], in experiment [5] and in experiment [6] was inactive. The compound was classed as inactive in [8] and in experiment [7]. The Potency entry in experiment [9] is “inactive”. Also, the Potency in experiment [10] is 1.69 µM (active).
`CC(C)NC(C)C`: the result in [1], in experiment [2], in experiment [3], in experiment [4], in [5] and in [6] was inactive. Besides, the compound was classed as inactive in [8] and in experiment [7]. For the same compound, the Potency entry in experiment [9] and in experiment [10] was “inactive” in each case.
Turning to `O=P(Oc1ccccc1)(Oc1ccccc1)Oc1ccccc1`, the compound was called inactive in [1], in [2], in [3], in [4], in experiment [5] and in experiment [6]. The outcome in experiment [8] and in [7] was inactive. In addition, the Potency result in experiment [9] and in experiment [10] was “inactive” each time.
On to `C#CCOS(=O)OC1CCCCC1Oc1ccc(C(C)(C)C)cc1` (stereo not given), for which the outcome in experiment [1], in experiment [2], in experiment [3], in [4], in experiment [5] and in experiment [6] was inactive. The call in experiment [8] and in [7] was inactive. In experiment [9], the Potency result was “inactive”. The Potency in [10] was 43.7 µM (active).
Regarding `Cc1ccccc1[N+](=O)[O-]`, the outcome in experiment [1], in [2], in [3], in experiment [4], in experiment [5] and in experiment [6] was inactive. Also, the call in [8] and in experiment [7] was inactive. The Potency result in [9] and in experiment [10] was “inactive” throughout.
With `Clc1nc(Cl)nc(Cl)n1`, the outcome in experiment [1], in experiment [2], in [3], in [4], in experiment [5] and in experiment [6] was inactive. Also, the result in experiment [8] and in experiment [7] was inactive. The Potency entry in experiment [9] and in experiment [10] was “inactive” each time.
Take `C=CCN(CC=C)C(=O)C(Cl)Cl`: the call in experiment [1], in experiment [2], in experiment [3], in [4], in experiment [5] and in [6] was inactive. For the same compound, the outcome in experiment [8] and in [7] was inactive. The Potency result in [9] and in [10] was “inactive” each time.
`CCOc1cc(C=O)ccc1O`: the call in experiment [1], in [2], in experiment [3], in [4], in experiment [5] and in experiment [6] was inactive. Moreover, the call in experiment [8] and in [7] was inactive. For the same compound, the Potency entry in experiment [9] and in [10] was “inactive” in each case.
Turning to `CCCCCCOC(=O)c1ccccc1C(=O)OCCCCCC`, the outcome in experiment [1], in experiment [2], in experiment [3], in [4], in [5] and in experiment [6] was inactive. Moreover, the compound was called inactive in experiment [8] and in experiment [7]. Further, the Potency result in [9] and in experiment [10] was “inactive” in each case.
For the compound `N#CCCCl`, the call in experiment [1], in experiment [2], in experiment [3], in experiment [4], in experiment [5] and in experiment [6] was inactive. The compound was classed as inactive in [8] and in experiment [7]. Further, the Potency entry in experiment [9] and in [10] was “inactive” in each case.
On to `CCOP(=S)(OCC)O/N=C(\C#N)c1ccccc1`, for which the call in experiment [1], in experiment [2], in experiment [3], in experiment [4], in experiment [5] and in experiment [6] was inactive. The compound was classed as inactive in experiment [8] and in experiment [7]. The Potency entry in [9] and in [10] was “inactive” in each case.
As for `CCC(=O)O[C@H]1CC[C@H]2[C@@H]3CCC4=CC(=O)CC[C@]4(C)[C@H]3CC[C@]12C`, the call in [1], in [2], in experiment [3], in experiment [4], in experiment [5] and in experiment [6] was inactive. The compound was called inactive in experiment [8] and in experiment [7]. Besides, the Potency result in experiment [9] was “inactive”. For the same compound, in experiment [10], the Potency was 5.12 µM (active) and 4.9 µM (active).
As to `C1=Cc2cccc3cccc1c23`, the compound was classed as inactive in experiment [1], in experiment [2], in experiment [3], in experiment [4], in experiment [5] and in experiment [6]. The outcome in experiment [8] and in experiment [7] was inactive. In addition, the Potency result in experiment [9] and in experiment [10] was “inactive” each time.
As for `COP(=S)(OC)Oc1cc(Cl)c(Cl)cc1Cl`, the outcome in experiment [1], in [2], in experiment [3], in experiment [4], in experiment [5] and in [6] was inactive. The outcome in experiment [8] and in experiment [7] was inactive. Further, the Potency entry in experiment [9] and in [10] was “inactive” throughout.
Take `c1ccc(NNc2ccccc2)cc1`: the call in experiment [1], in experiment [2], in [3], in [4], in experiment [5] and in experiment [6] was inactive. Besides, the compound was classed as inactive in experiment [8] and in experiment [7]. The Potency entry in experiment [9] and in [10] was “inactive” in each case.
As for `CCCCC(CC)COC(=O)c1ccc(C(=O)OCC(CC)CCCC)c(C(=O)OCC(CC)CCCC)c1` (stereo not given), the compound was classed as inactive in experiment [1], in experiment [2], in [3], in experiment [4], in experiment [5] and in [6]. In addition, the result in experiment [8] and in [7] was inactive. Also, the Potency entry in [9] and in experiment [10] was “inactive” in each case.
For the compound `c1ccc(P(c2ccccc2)c2ccccc2)cc1`, the outcome in [1], in experiment [2], in [3], in experiment [4], in experiment [5] and in experiment [6] was inactive. For the same compound, the call in [8] and in experiment [7] was inactive. Moreover, the Potency entry in [9] and in [10] was “inactive” each time.
`CCOC(=O)C(C)OC(=O)c1cc(Oc2ccc(C(F)(F)F)cc2Cl)ccc1[N+](=O)[O-]` (stereo not given): the outcome in [1], in experiment [2], in [3], in experiment [4], in experiment [5] and in [6] was inactive. For the same compound, the outcome in experiment [7] was inactive. In addition, the Potency entry in experiment [9] and in experiment [10] was “inactive” throughout.
With `C=CC(=O)OCCO`, the compound was classed as inactive in [1], in experiment [2], in experiment [3], in experiment [4], in [5] and in [6]. Also, in [7], the result was inactive. In addition, in experiment [9], the Potency result was “inactive”.
Consider `CCOC(=S)S`, for which the result in experiment [1], in experiment [2], in experiment [3], in [4], in [5] and in [6] was inactive. The result in experiment [7] was inactive.
Turning to `CC(C)(C)c1ccccc1O`, the outcome in [1], in experiment [2], in experiment [3], in experiment [4], in experiment [5] and in experiment [6] was inactive. Moreover, the call in experiment [7] was inactive. Besides, the Potency result in experiment [9] and in experiment [10] was “inactive” throughout.
